{"source": "PubChem BioAssay (Tox21)", "note": "Results filed as inconclusive are left out. Activity calls are given as the source filed them. Unless noted, calls come from the whole dose curve. % is set by controls: 0 for no effect and ±100 for the full control effect; potency is the fitted concentration of half-maximal effect.", "data": [{"system": "not listed separately", "test": "qHTS assay to identify small molecule agonists of the estrogen receptor beta (ER-beta) signaling pathway - cell viability counter screen (AID 1259380; active = well fitted cell-killing curve with a large enough effect in the repeat runs; note: nearly all actives have a fitted effect of over 30% in size)", "conditions": "ER-beta-bla HEK293T viability, CellTiter-Glo luminescence, 16 h; series mostly up to 92.4 µM; activity change, negative = cytotoxicity: at the top concentration", "outline": "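Steps: plate ER-beta-UAS-bla HEK293T cells, rest 6 hr; add compounds in DMSO; incubate 16 hr at 37C, 5% CO2; add FRET substrate 2 hr; add CellTiter-Glo, wait 30 min at room temperature; read luminescence.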", "values": [{"smiles": "Fc1cc(Br)ccc1CBr", "activity change, negative = cytotoxicity": "0.561% [at 42.5 µM] (inactive)"}, {"smiles": "CC(Cl)(Cl)[N+](=O)[O-]", "activity change, negative = cytotoxicity": "3.05% (inactive)"}, {"smiles": "COC(=O)C(c1ccccc1)C1CCCCN1", "note": "(stereo unspecified)", "activity change, negative = cytotoxicity": "9% (inactive)"}, {"smiles": "c1cc2c(c(N3CCNCC3)c1)OCCO2", "activity change, negative = cytotoxicity": "0.994% [at 42.5 µM] (inactive)"}, {"smiles": "O=C1OC(CCN2CCCCC2)OC1(c1ccccc1)c1ccccc1", "note": "(stereo unspecified)", "activity change, negative = cytotoxicity": "1.07% [at 42.5 µM] (inactive)"}, {"smiles": "c1ccc(N2CCNCC2)cc1", "activity change, negative = cytotoxicity": "4.16% [at 42.5 µM] (inactive)"}, {"smiles": "COc1ncc(F)c2nc(S(=O)(=O)Nc3c(F)cccc3F)nn12", "activity change, negative = cytotoxicity": "-1.85% [at 42.5 µM] (inactive)"}, {"smiles": "CNC(=O)Oc1c(C(C)(C)C)cc(C)cc1C(C)(C)C", "activity change, negative = cytotoxicity": "0.519% (inactive)"}, {"smiles": "O=C(O)c1ccc2[nH]cc(CCCCN3CC=C(c4ccccc4)CC3)c2c1", "activity change, negative = cytotoxicity": "-14.2% [at 42.5 µM] (inactive)"}, {"smiles": "CCN(CC)C(C)C(=O)c1ccccc1", "note": "(stereo unspecified)", "activity change, negative = cytotoxicity": "4.72% [at 42.5 µM] (inactive)"}, {"smiles": "COc1ccc2c(c1OC)CN1CCc3cc4c(cc3C1C2)OCO4", "note": "(stereo unspecified)", "Potency": "9.44 µM (active)"}, {"smiles": "CCCCCCI", "activity change, negative = cytotoxicity": "3.25% (inactive)"}, {"smiles": "CCC(=O)C(CCN(C)C)(c1ccccc1)c1ccccc1", "activity change, negative = cytotoxicity": "1.84% [at 42.5 µM] (inactive)"}, {"smiles": "CC(Oc1ccc(Oc2ncc(C(F)(F)F)cc2Cl)cc1)C(=O)O", "note": "(stereo unspecified)", "Potency": "17.2 µM (active)"}, {"smiles": "N#CC(Cl)(Cl)Cl", "activity change, negative = cytotoxicity": "1.2% (inactive)"}, {"smiles": "COP(N)(=S)Oc1ccccc1C(=O)OC(C)C", "note": "(stereo unspecified)", "activity change, negative = cytotoxicity": "1.44% (inactive)"}, {"smiles": "O=CNC(N1CCN(C(NC=O)C(Cl)(Cl)Cl)CC1)C(Cl)(Cl)Cl", "note": "(stereo unspecified)", "activity change, negative = cytotoxicity": "-2.99% (inactive)"}, {"smiles": "CC(COc1ccc(Oc2ccccc2)cc1)Oc1ccccn1", "note": "(stereo unspecified)", "activity change, negative = cytotoxicity": "15% (inactive)"}, {"smiles": "CC1=C(C(=O)O)N2C(=O)[C@@H](N)[C@H]2SC1", "activity change, negative = cytotoxicity": "7.09% [at 19 µM] (inactive)"}, {"smiles": "Cc1cnc[nH]1", "activity change, negative = cytotoxicity": "1.03% (inactive)"}, {"smiles": "C#CCN1C(=O)COc2cc(F)c(N3C(=O)C4=C(CCCC4)C3=O)cc21", "activity change, negative = cytotoxicity": "3.73% (inactive)"}, {"smiles": "CCOP(=O)(OCC)OP(=O)(OCC)OCC", "activity change, negative = cytotoxicity": "-1.09% (inactive)"}, {"smiles": "CC(C)CC#N", "activity change, negative = cytotoxicity": "10.6% (inactive)"}, {"smiles": "Cc1nc(N)nc(N)n1", "activity change, negative = cytotoxicity": "-1.64% (inactive)"}, {"smiles": "CCC(=O)c1ccccc1", "activity change, negative = cytotoxicity": "3.11% (inactive)"}, {"smiles": "C[C@]12CC[C@H]3[C@@H](CCC4=CC(=O)CC[C@@]43C)[C@@H]1CC[C@@H]2C(=O)O", "activity change, negative = cytotoxicity": "-1.43% [at 42.5 µM] (inactive)"}]}, {"biological_target": "Androgen receptor (Homo sapiens) (UniProt P10275)", "sequence (P10275 whole entry, looked up)": "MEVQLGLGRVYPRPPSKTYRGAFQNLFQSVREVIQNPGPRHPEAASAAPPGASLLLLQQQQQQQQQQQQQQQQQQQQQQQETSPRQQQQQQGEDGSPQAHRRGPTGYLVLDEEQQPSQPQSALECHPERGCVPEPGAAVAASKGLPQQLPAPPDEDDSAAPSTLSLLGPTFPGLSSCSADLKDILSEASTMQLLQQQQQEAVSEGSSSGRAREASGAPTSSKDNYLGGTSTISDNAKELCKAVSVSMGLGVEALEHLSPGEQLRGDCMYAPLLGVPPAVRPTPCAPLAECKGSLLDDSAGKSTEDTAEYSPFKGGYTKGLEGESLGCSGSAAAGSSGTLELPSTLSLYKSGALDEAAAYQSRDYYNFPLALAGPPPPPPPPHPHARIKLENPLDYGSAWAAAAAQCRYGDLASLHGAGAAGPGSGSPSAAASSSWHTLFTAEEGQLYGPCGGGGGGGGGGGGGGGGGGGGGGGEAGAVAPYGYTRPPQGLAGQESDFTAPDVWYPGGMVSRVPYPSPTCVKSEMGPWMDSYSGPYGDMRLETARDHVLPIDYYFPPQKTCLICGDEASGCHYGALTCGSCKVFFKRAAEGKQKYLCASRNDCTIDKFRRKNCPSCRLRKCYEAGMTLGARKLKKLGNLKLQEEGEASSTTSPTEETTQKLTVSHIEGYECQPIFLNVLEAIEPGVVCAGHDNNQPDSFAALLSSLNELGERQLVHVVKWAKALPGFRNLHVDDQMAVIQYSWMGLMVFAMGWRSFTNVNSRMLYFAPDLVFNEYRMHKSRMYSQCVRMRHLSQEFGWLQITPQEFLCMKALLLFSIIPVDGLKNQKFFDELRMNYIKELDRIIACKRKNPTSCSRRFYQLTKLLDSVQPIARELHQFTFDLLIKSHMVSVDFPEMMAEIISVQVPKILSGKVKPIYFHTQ", "test": "qHTS assay to identify small molecule agonists of the androgen receptor (AR) signaling pathway in the presence of an antagonist (AID 1259381); note: nearly all actives have a fitted effect of over 15% in size", "conditions": "MDA-kb2 MMTV-luciferase, AR agonist + nilutamide, 16 h; series mostly up to 92.4 µM; activation: at the top concentration", "outline": "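Reporter-gene luminescence from MDA-kb2 cells exposed 16hr at 37C (0% CO2) to 15-point compound titrations with 3.0uM final nilutamide as AR antagonist.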", "values": [{"smiles": "Fc1cc(Br)ccc1CBr", "activation": "-0.134% [at 42.5 µM] (inactive)"}, {"smiles": "CC(Cl)(Cl)[N+](=O)[O-]", "activation": "-1.14% (inactive)"}, {"smiles": "COC(=O)C(c1ccccc1)C1CCCCN1", "note": "(stereo unspecified)", "activation": "0.439% (inactive)"}, {"smiles": "c1cc2c(c(N3CCNCC3)c1)OCCO2", "activation": "0.0463% [at 42.5 µM] (inactive)"}, {"smiles": "CC1COC2(c3ccccc3Cl)c3cc(Cl)ccc3NC(=O)CN12", "note": "(stereo unspecified)", "activation": "-2.95% [at 42.5 µM] (inactive)"}, {"smiles": "O=C1OC(CCN2CCCCC2)OC1(c1ccccc1)c1ccccc1", "note": "(stereo unspecified)", "activation": "-1.16% [at 42.5 µM] (inactive)"}, {"smiles": "c1ccc(N2CCNCC2)cc1", "activation": "-0.712% [at 42.5 µM] (inactive)"}, {"smiles": "COc1ncc(F)c2nc(S(=O)(=O)Nc3c(F)cccc3F)nn12", "activation": "-0.064% [at 42.5 µM] (inactive)"}, {"smiles": "CNC(=O)Oc1c(C(C)(C)C)cc(C)cc1C(C)(C)C", "activation": "0.666% (inactive)"}, {"smiles": "Clc1ccccc1N1CCNCC1", "activation": "-0.38% [at 42.5 µM] (inactive)"}, {"smiles": "O=C(O)c1ccc2[nH]cc(CCCCN3CC=C(c4ccccc4)CC3)c2c1", "activation": "0.498% [at 42.5 µM] (inactive)"}, {"smiles": "CCN(CC)C(C)C(=O)c1ccccc1", "note": "(stereo unspecified)", "activation": "12.2% [at 42.5 µM] (inactive)"}, {"smiles": "CCOP(=S)(OCC)Oc1ncn(-c2ccccc2)n1", "activation": "-1.79% (inactive)"}, {"smiles": "COc1ccc2c(c1OC)CN1CCc3cc4c(cc3C1C2)OCO4", "note": "(stereo unspecified)", "activation": "-5.23% [at 42.5 µM] (inactive)"}, {"smiles": "CCCCCCI", "activation": "2.49% (inactive)"}, {"smiles": "CCC(=O)C(CCN(C)C)(c1ccccc1)c1ccccc1", "activation": "0.424% [at 42.5 µM] (inactive)"}, {"smiles": "CCOC(=O)C(c1c(O)c2ccccc2oc1=O)c1c(O)c2ccccc2oc1=O", "activation": "-0.861% [at 42.5 µM] (inactive)"}, {"smiles": "CC(C(O)c1ccccc1)N(C)C/C=C/c1ccccc1", "note": "(stereo unspecified)", "activation": "8.71% [at 42.5 µM] (inactive)"}, {"smiles": "CCC(C)(C)c1cc(-n2nc3ccccc3n2)c(O)c(C(C)(C)CC)c1", "activation": "-3.48% (inactive)"}, {"smiles": "CC(Oc1ccc(Oc2ncc(C(F)(F)F)cc2Cl)cc1)C(=O)O", "note": "(stereo unspecified)", "activation": "-2.63% (inactive)"}, {"smiles": "C#C[C@]1(O)C=C[C@H]2[C@@H]3CCC4=CC(=O)CC[C@@H]4[C@H]3CC[C@@]21CC", "Potency": "0.133 µM (active)"}, {"smiles": "N#CC(Cl)(Cl)Cl", "activation": "0.912% (inactive)"}, {"smiles": "O=C(Nc1ccccc1)c1ccccc1I", "activation": "3.19% (inactive)"}, {"smiles": "COP(N)(=S)Oc1ccccc1C(=O)OC(C)C", "note": "(stereo unspecified)", "activation": "-0.0497% (inactive)"}, {"smiles": "O=CNC(N1CCN(C(NC=O)C(Cl)(Cl)Cl)CC1)C(Cl)(Cl)Cl", "note": "(stereo unspecified)", "activation": "0.0967% (inactive)"}, {"smiles": "CC(COc1ccc(Oc2ccccc2)cc1)Oc1ccccn1", "note": "(stereo unspecified)", "activation": "0.0621% (inactive)"}, {"smiles": "CC1=C(C(=O)O)N2C(=O)[C@@H](N)[C@H]2SC1", "activation": "-0.0648% [at 19 µM] (inactive)"}, {"smiles": "Cc1cnc[nH]1", "activation": "0.154% (inactive)"}, {"smiles": "C#CCN1C(=O)COc2cc(F)c(N3C(=O)C4=C(CCCC4)C3=O)cc21", "activation": "0.19% (inactive)"}, {"smiles": "CCOP(=O)(OCC)OP(=O)(OCC)OCC", "activation": "0.112% (inactive)"}, {"smiles": "CCCCOC(=O)c1ccccc1C(=O)O", "activation": "0.101% (inactive)"}, {"smiles": "CC(C)CC#N", "activation": "-1.16% (inactive)"}, {"smiles": "CCOC(=O)C1(c2ccccc2)CCN(CCc2ccc(N)cc2)CC1", "activation": "-1.45% [at 42.5 µM] (inactive)"}, {"smiles": "CCC(=O)c1ccccc1", "activation": "-0.0199% (inactive)"}, {"smiles": "C[C@]12CC[C@H]3[C@@H](CCC4=CC(=O)CC[C@@]43C)[C@@H]1CC[C@@H]2C(=O)O", "activation": "1.29% [at 42.5 µM] (inactive)"}]}]}
